About 83,000 compounds went through this panel and 20% of them were active in at least one assay; those are over-represented in the sample as a whole.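 Values shown are percent growth following 48 h exposure of cells in 96-well plates to a single concentration of compound; below 10 was considered active.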 Values without a mark were called inactive. Active and inactive are the calls of the source.
Test system: MDA-MB-468 breast
Assay: NCI-60 one-dose screen, 48 h (100 = growth as untreated, 0 = no growth, -100 = all killed)
Settings: 10 µM unless noted

Row | Compound | growth
1 | Cn1ccc2c1CC1CN(Cc3ccco3)C(=O)C1C2C(=O)O (stereo not given) | 104%
2 | O=C(Cc1ccc(OCc2ccccc2)cc1)NCc1ccc2c(c1)OCO2 | 81.5%
3 | C#Cc1cccc(Nc2ncnc3cc(OC)c(OCCCCCCC(=O)NO)cc23)c1 | -44.4% (active)
4 | O=C(Nc1nc(-c2ccc(Br)cc2)cs1)c1cc(-c2ccc(Br)cc2)nc2ccc(Cl)cc12 | 102%
5 | C=C(C)[C@@H]1CC[C@]2(C(=O)OC)CC[C@]3(C)[C@H](CC[C@@H]4[C@@]5(C)C/C(=C/c6ccc(OC)cc6)C(=O)C(C)(C)[C@@H]5CC[C@]43C)[C@@H]12 | 76%
6 | c1ccc(Nc2nc(Nc3ccccc3)nc(Nc3ccccc3)n2)cc1 | 93.8%
7 | CCC1C[N+]2=C(c3cc(OC)c(OC)cc3CC2)c2c1cc1n2CCc2cc(OC)c(OC)cc2-1 (stereo not given) | 1.92% (active)
8 | Cn1c(=O)c2[nH]c(CCCc3nc4c([nH]3)c(=O)n(C)c(=O)n4C)nc2n(C)c1=O | 103%
9 | CCN(CCNc1ccc(C)c2sc3cc(Cl)ccc3c(=O)c12)CC(C)(C)O | -19.3% (active)
10 | CN[C@@]12CC3(C=CC(=O)C=C3)O[C@]1(Cc1ccc(OC)cc1)N(C)C(=O)N2 | 23.7%
11 | COCc1nc(NS(=O)(=O)c2ccc(N)cc2)nc(C)c1Br | 99.1%
12 | COc1ccc2nc(-c3ccccc3)cc(C(C)=O)c2c1 | 68%
13 | COc1ccc(/C=C2\CCCC3=C2N=C2SC(C)=NN2C3c2ccc(OC)c(OC)c2)cc1OC (stereo not given) | 12.1%
14 | COC(=O)[C@]12CC[C@@H](C)[C@H](C)[C@@H]1C1=CC[C@@H]3[C@@]4(C)C[C@@H](O)[C@H](O)[C@@](C)(CO)[C@@H]4[C@H](O)C[C@@]3(C)[C@]1(C)CC2 | -53% (active)
15 | O=C(Nn1c2c(sc1=Nc1ccccc1)C(=O)c1ccccc1C2=O)c1cc2ccc1CCc1ccc(cc1)CC2 | 105%
16 | O=C1C=CC2=C3c4cc(O)c(O)cc4CC3(O)COC2=C1O (stereo not given) | 102%
17 | O=C(CSc1nc2ccc([N+](=O)[O-])cc2[nH]1)Nc1ccc(Br)cc1 | 14.1%
18 | Fc1ccc(-c2cc3nc(C(Cl)Cl)nc(-c4ccccc4)n3n2)cc1 | -59.1% (active)

Row | Compound | growth
19 | NC(=O)c1ccc[n+]([C@@H]2O[C@H](COP(=O)([O-])OP(=O)(O)OC[C@H]3O[C@@H](n4cnc5c(N)ncnc54)[C@H](O)[C@@H]3O)[C@@H](O)[C@H]2O)c1 | 122%
20 | Nc1[nH]n2cc(-c3ccccc3)nc2c1N=Nc1ccc(S(N)(=O)=O)cc1 | 32.6%
21 | CCC(C)(C)c1ccc(OCCCCCCN2CCNCC2)cc1 | -9.22% (active)
22 | O=C1OCC2=C1C(c1cccc(C(F)(F)F)c1)c1cc3c(cc1N2CCO)OCCO3 (stereo not given) | 13.5%
23 | C1=C(Cc2ccccc2)n2cnc3ncnc(c32)S1 | -11.8% (active)
24 | O=C(CSc1nnc(-c2ccc(Cl)cc2)n1-c1ccccc1)Nc1ccccc1Cl | 78.5%
25 | COc1ccc(-c2nn(Cc3ccccc3)c3c2-c2oncc2CC3)cc1OC | 99.9%
26 | CS(=O)(=O)Nc1cccc(-c2ccc3ncnc(Nc4ccc(F)c(Cl)c4)c3c2)c1 | -26% (active)
27 | COc1cccc(-c2nn(-c3ccccc3)cc2-c2ccnc(NCCCNC(=O)c3ccc(F)cc3)c2)c1 | 13.7%
28 | CC1CCc2c(sc3nc(SCC(=O)N/N=C/c4ccc(Cl)cc4)n(-c4ccccc4)c(=O)c23)C1 (stereo not given) | 85.6%
29 | Oc1c(CN2CCC(N3CCOCC3)CC2)cc(Cc2cc(CN3CCC(N4CCOCC4)CC3)c(O)c3ncccc23)c2cccnc12 | 9.12% (active)
30 | O=c1oc2ccc(-c3ccc(F)cc3F)cc2c(=O)n1-c1ccc(F)c(F)c1 | -10.8% (active)
31 | COC(=O)c1ccc2c(c1)nc(-c1cc3ccccc3[nH]c1=O)n2-c1cc(C(C)(C)C)[nH]n1 | 101%
32 | CCCCc1nc(Cl)c(CO)n1Cc1ccc(-c2ccccc2-c2nn[nH]n2)cc1 | 96.4%
33 | COc1cc(/C=C2/Oc3cc4occc4c(OC)c3C2=O)ccc1OCC(=O)Nc1ccncc1 | 105%
34 | COc1ccc(-c2nnc(/N=C3/C(=O)Nc4ccc(Br)cc43)o2)cc1 | 90.7%
35 | O=C1OCC2=C1C(c1cccc([N+](=O)[O-])c1)c1cc3c(cc1N2CCO)CCC3 (stereo not given) | 4.98% (active)

Reference: PubChem BioAssay (NCI)
